Source: PubChem
HPGD block – qHTS Assay for Inhibitors of HPGD (15-Hydroxyprostaglandin Dehydrogenase). Potency, µM, for inactives: at the highest dose activity change, negative = inhibition, hits mostly inhibitors. 4.3% of 150,000 active. 15-hydroxyprostaglandin dehydrogenase [NAD(+)] (Homo sapiens), P15428. purified HPGD, NADH fluorescence kinetic, PGE2 substrate; note: potency is the fitted concentration of half-maximal effect
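20 nM HPGD preincubated 15 min at room temperature with compound in 50 mM Tris-HCl pH 8, 0.01% Tween 20. Started with 1 mM NAD+ and 30 uM prostaglandin E2; NADH fluorescence (360/450 nm) read 5 times over 30-s intervals, last minus first.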
ALDH1A1 block – qHTS Assay for Inhibitors of Aldehyde Dehydrogenase 1 (ALDH1A1). Potency, µM (highest dose often 75.3 µM), for inactives: at the top dose activity, negative = inhibition, usual class: inhibitors. AID 1030, 2008. Purified ALDH1A1, NADH fluorescence, propionaldehyde substrate. Aldehyde dehydrogenase 1A1 (Homo sapiens), P00352. 7.3% of 220,000 active;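 note: potency is the fitted concentration of half-maximal effect; plate controls were no enzyme wells and a reference inhibitor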
Target sequence (P00352 whole entry, looked up): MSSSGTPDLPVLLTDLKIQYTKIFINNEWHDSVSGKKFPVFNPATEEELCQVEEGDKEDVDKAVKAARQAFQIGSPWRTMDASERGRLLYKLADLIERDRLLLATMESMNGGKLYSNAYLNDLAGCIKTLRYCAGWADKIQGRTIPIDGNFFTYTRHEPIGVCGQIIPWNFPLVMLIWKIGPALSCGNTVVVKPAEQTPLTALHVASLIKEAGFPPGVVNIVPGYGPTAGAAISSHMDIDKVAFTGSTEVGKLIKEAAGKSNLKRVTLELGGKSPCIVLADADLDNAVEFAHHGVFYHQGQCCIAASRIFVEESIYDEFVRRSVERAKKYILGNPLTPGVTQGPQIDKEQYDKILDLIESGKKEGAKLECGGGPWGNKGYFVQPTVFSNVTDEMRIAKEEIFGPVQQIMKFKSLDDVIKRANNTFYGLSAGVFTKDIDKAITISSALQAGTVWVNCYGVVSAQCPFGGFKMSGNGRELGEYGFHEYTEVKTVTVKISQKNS
PNC inhibitor – High Content Assay for Compounds that inhibit the Assembly of the Perinucleolar Compartment; PC3M PTB-GFP, PNC prevalence imaging, 16 h; hits give low values; AID 2417, 2010; activity change (PNC), negative = inhibition, % at 10 µM; 3.1% of 140,000 active;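 active = readout at or below -70, meaning at least 70% loss of cells showing the perinucleolar compartment, a nuclear body marking cancer cells; inconclusive = readout between -30 and a set limit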;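 note: plate controls were DMSO wells for no effect and camptothecin positive control wells for full effect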
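PC3M cells stably expressing PTB-GFP, 750–1000 cells/well, treated 16 h at 37 °C with compound (23 nl of library stock), in duplicate. After paraformaldehyde fixation and Hoechst stain, imaged at 20x; PNC prevalence scored by image analysis.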
Active calls of the source: *; ? = inconclusive; . = no result shown; [ ] = another dose, or the depositor's remark. This is a sample that favours compounds with a hit; in the whole collection about 11% have one here. Unless noted, calls come from the whole dose curve; as a rule, active = well fitted inhibition curve with a large enough effect (not every such curve was filed as active); inconclusive = small, poorly fitted or top-dose-only effect, or another doubt; inactive = no such curve, though single readings can be large or run the other way. Unless noted, % is set by controls: 0 for no effect and ±100 for the full control effect.

SMILES	HPGD block	ALDH1A1 block	PNC inhibitor
C/C(O)=C(/C=Nc1ccccc1)C(=O)Nc1ccccc1	.	-6%	.
O=C(COc1ncnc2ccccc12)N1CCN(S(=O)(=O)c2ccc(Cl)cc2)CC1	-13%	-11%	20
CCOc1ccc(N2C(=O)/C(=C/c3cc(OC)c(OC)c(OC)c3)N(CC(=O)OC)C2=S)cc1	-30%	?	8
CC1(C)Cc2c(C#N)c(NCCCO)nc(-c3ccccc3)c2CO1	?	?	24
O=C1C(=Cc2ccc(Br)o2)C(=O)c2ccccc21	32µM*	-4%	?
CCN(CC)S(=O)(=O)c1ccc(N2CCOCC2)c(NC(=O)c2ccc(C#N)cc2)c1	.	20µM*	.
COc1ccc(OC)c(NC(=O)CSC2=C(C#N)C(c3ccco3)C3=C(CCCC3=O)N2)c1 (stereo unspecified)	-20%	?	-30
Cn1ncc2c(Nc3ccc(-c4ccccc4)cc3)ncnc21	?	?	-82*
CCC(=O)Nc1ccc(S(=O)(=O)Nc2ccc(Cl)nn2)cc1	-15%	-8%	-80*
CC(=O)c1nnn(-c2cccc([N+](=O)[O-])c2)c1C	.	-7%	.
Nc1cccn2c(-c3ccc(Cl)c(Cl)c3)cnc12	.	25µM*	.
c1ccc(-n2ncc3c(NCc4cccs4)ncnc32)cc1	5µM*	?	8
O=C(NCC1CCCO1)c1nn2c(c1Cl)NC(c1ccc(F)cc1)CC2C(F)(F)F (stereo unspecified)	-15%	2%	45
FC(F)(F)c1cccc(CNC(=S)Nc2ccccc2)c1	.	-5%	.
C[C@H]1Cc2c(-c3ccccc3)nc3c(c2CO1)CN(C(=O)c1cc(I)ccc1F)CC3	-1%	18%[13.5 µM]	.
c1ccc(-c2noc(CSc3nnnn3-c3ccccc3)n2)cc1	-5%	11µM*	-5
CCc1ccc(S(=O)(=O)NC(=S)Nc2ccccc2)cc1	.	32µM*	.
C#CCNC(=O)C1=C[C@H](c2ccc(Br)cc2)C[C@H](OCCCCO)O1	.	-5%	.
Cc1c(Br)c([N+](=O)[O-])nn1CCCC(=O)Nc1sc2c(c1C(N)=O)CCC(C)C2 (stereo unspecified)	11µM*	25µM*	?
CCN(CC)S(=O)(=O)c1ccc(Cl)c(C(=O)Oc2cccc(-c3cnc4ccccc4n3)c2)c1	-4%	5%	-6
CCC/C=C(\CCC)C(NS(=O)(=O)c1ccc(-c2ccccc2)cc1)c1ccc(C(=O)OC)cc1 (stereo unspecified)	-10%	-9%	.
CC1CCN(Cc2ccc(NC(=O)CC3Oc4ccccc4NC3=O)cc2)CC1 (stereo unspecified)	-16%	-9%	48
COCCn1c(=NC(=O)/C=C/c2ccccc2)sc2cc(NC(C)=O)ccc21	?	-6%	?
Cc1ccc(NC(=O)c2ccnc(C(C)(C)C)c2)cc1	-22%	15%	-4
COCC(=O)N(C)c1nnc(-c2cnc(C)cn2)s1	?	?	-8
SMILES	HPGD block	ALDH1A1 block	PNC inhibitor
O=C(CSc1ncnc2ccccc12)NCCc1ccccc1	.	0%	.
Cn1c(=O)c2c(nc(SCC(=O)c3ccccc3F)n2C)n(C)c1=O	.	18µM*	.
CC1=CS(=O)(=O)CC1Sc1nc(C)n[nH]1 (stereo unspecified)	.	12%	.
CCOc1ccc(NCc2ccccc2OCc2cccc(F)c2)cc1	-20%	?	-28
COc1ccc(N/C=C/C(=O)c2sc(-c3ccccc3)nc2C)cc1	-15%	-19%	14
COCCN1C(=O)C(CC(=O)Nc2ccc(C(C)=O)cc2)SC1=Nc1ccccc1 (stereo unspecified)	-5%	-8%	-3
O=C(OCc1ccco1)c1cccnc1	.	-11%	.
O=C(NCC1CCCO1)c1ccc(/C=N/O)nc1 (stereo unspecified)	-9%	0%	-7
COc1ccccc1OCc1ccc(C(=O)NCc2ccco2)o1	-16%	0%	-86*
COc1ccccc1N1CCN(C(=O)/C=C/c2ccccc2)CC1	-10%	1%	-100*
S=c1[nH]nc(-c2ccccc2)n1Cc1ccccc1	?	18µM*	39
COc1cc(/C=C(\NC(C)=O)C(=O)Nc2ccc(NC(C)=O)cc2)ccc1OC(C)=O	-12%	0.25µM*	27
Cc1cc(C)n(-c2c(F)c(F)c(CO)c(F)c2F)n1	-11%	6%	24
COc1cccc([C@@H]2Oc3ccc(OC)cc3C(=O)[C@H]2OC(=O)NC2CCCC2)c1	-6%	?	.
COc1ccc(NC(=O)CN2CCN(C3c4ccccc4-c4ccccc43)CC2)cc1	-10%	22µM*	?
CC1(C)N=C(N)N=C(N)N1CCCCc1ccccc1	3%	-9%[13.5 µM]	.
CCOc1ccccc1NC(=S)N1CCC(NC(=O)C(C)(C)C)CC1	.	-8%	.
NC(=O)Cc1ccc(Nc2nnc(-c3ccc(O)cc3)c3ccccc23)cc1	.	14%	57
CCOCCOc1nc(C)cc(C)c1S(=O)(=O)c1ccccc1C	.	0%	.
CCOC(=O)C(=O)N1CCC(C(=O)OCC)CC1	.	-1%	.
O=c1c(Cl)c(Cl)cnn1Cc1nnc(-c2ccc(Cl)cc2)o1	.	8.9µM*	.
CC(C)c1nc(SCC(=O)N2CCOCC2)c2c(=O)n(C)c(=O)n(C)c2n1	-7%	-3%	-106*
CN(C1CCCCC1)S(=O)(=O)Cc1ccccc1	18µM*	-95%	35
O=C1C2CC=C(Cl)CC2C(=O)N1CCCCCCN1C(=O)C2CC=C(Cl)CC2C1=O (stereo unspecified)	16µM*	22µM*	?
Cc1nc(SCc2c(F)cccc2Cl)c2c(=O)n(C)c(=O)n(C)c2n1	-14%	2%	?
SMILES	HPGD block	ALDH1A1 block	PNC inhibitor
COc1ccc(NS(=O)(=O)c2cccc(C(=O)NNC(=O)c3cc(C)oc3C)c2)cc1	-7%	-5%	32
COc1ccc(/C(N)=N/OC(=O)Cc2ccc(C)cc2)cc1OC	-2%	-2%	2
O=C(CN1CCN(c2ccccc2)CC1)N1CCc2[nH]c3ccccc3c2C1	-4%	-5%	-22
CCn1c(SCC(=O)N/N=C/C=C/c2ccco2)nnc1-c1ccccc1	-10%	18µM*	?
COc1ccc2c(CC(=O)NCc3ccc4c(c3)OCO4)coc2c1	-17%	8.9µM*	48
CCc1ccc(NC(=O)/C(C#N)=C/c2cn(CC(=O)O)c3ccccc23)cc1	.	2%	.
CCc1ccc(CNC(=O)Cn2nc(-c3ccc(C)cc3)ccc2=O)cc1	.	4%	.
COc1ccc(C(=O)NCc2nnc(SCC(=O)N3CCc4ccccc43)o2)cc1OC	-2%	-1%	-15
COC(=O)c1ccc(NC(=O)C2CCCN(S(=O)(=O)c3cnc[nH]3)C2)cc1 (stereo unspecified)	-15%	6%	21
CCCCOC(=O)c1ccc(S(N)(=O)=O)o1	-11%	5%	24
COC(=O)c1ccc(C(=O)OC)c(NC(=O)CN2CCN(c3ccccc3OC)CC2)c1	-20%	?	-6
CC(=O)C1=C(C)NC(SCC(N)=O)=C(C#N)C1c1cccnc1 (stereo unspecified)	-6%	?	-29
CCCCC(=O)Nc1ccc(C(=O)N2CCN(C)CC2)cc1	14µM*	?	23
